The results in this text go back to PubChem BioAssay (NCI).

Assay in all cases: NCI-60 one-dose screen, 48 h (100 = growth as untreated, 0 = no growth, -100 = all killed)
For one test, the system named is HCT-15 colon. The following applies: 10 µM unless noted.
A further test has as its system HT29 colon. The note with it: 10 µM unless noted.
In the next test the test system is SNB-19 CNS. The note with it: 10 µM unless noted.
The test system of a further test is U251 CNS. The note with it: 10 µM unless noted.
In the next test the test system is PC-3 prostate. The following applies: 10 µM unless noted.
The subject of another test is SK-MEL-5 melanoma. The following applies: 10 µM unless noted.
A further test relates to UACC-62 melanoma. The following applies: 10 µM unless noted.
Another test concerns LOX IMVI melanoma. The note with it: 10 µM.
For another test, the system named is SK-MEL-28 melanoma. The following applies: 10 µM unless noted.
For the next test, the system named is SK-MEL-2 melanoma. The following applies: 10 µM unless noted.
Another test deals with UO-31 renal. The note with it: 10 µM unless noted.
The test system of a further test is TK-10 renal. The following applies: 10 µM unless noted.
The next test deals with ACHN renal. The note with it: 10 µM unless noted.
A further test has as its system CAKI-1 renal. The note with it: 10 µM unless noted.
The next test has as its system A498 renal. The note with it: 10 µM unless noted.
A further test deals with CCRF-CEM leukemia. The following applies: 10 µM unless noted.
A further test concerns MOLT-4 leukemia. The note with it: 10 µM unless noted.
In another test the test system is EKVX NSCLC. The note with it: 10 µM unless noted.
For the next test, the system named is SN12C renal. The note with it: 10 µM unless noted.
Another test relates to SNB-75 CNS. The note with it: 10 µM unless noted.

SMILES strings stand for the structures. About 83,000 compounds went through this panel and 20% of them were active in at least one assay; those are over-represented in the sample as a whole.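 Percent growth is the endpoint: 0 to 100 indicates growth inhibition (40 means 60% inhibition), 0 means no net growth, and negative values indicate cell death.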 A number with no mark means an inactive call. Active and inactive are the calls of the source. How the source made its calls: active means growth percent below 10; inactive means the rest.

Regarding `Cc1onc(-c2ccccc2Cl)c1C(=O)Cl`, the growth with HCT-15 colon was 98.2%; with HT29 colon, 106%; in the test on SNB-19 CNS it was 99.2%; in the test on U251 CNS, 96.8%; in the test with PC-3 prostate, 90.7%; in the test with SK-MEL-5 melanoma, 106%. For the same molecule, the growth with UACC-62 melanoma is 99%; in the test with LOX IMVI melanoma, 95.1%; in the test with SK-MEL-28 melanoma, 92.6%; in the test on SK-MEL-2 melanoma, 113%; in the test with UO-31 renal it was 91.2%; with TK-10 renal it was 110%. Moreover, the growth is 96.2% in the test with ACHN renal; 93.5% with CAKI-1 renal; 95.9% in the test on A498 renal; 90.9% with CCRF-CEM leukemia; 114% in the test on MOLT-4 leukemia.
Turning to `COC(=O)Cc1cc(COC(C)=O)ccc1C`, the growth in the test on HCT-15 colon is 106%; with HT29 colon, 96.6%; in the test on SNB-19 CNS, 113%; with U251 CNS, 109%; in the test with PC-3 prostate, 92.6%; in the test with SK-MEL-5 melanoma, 110%. The growth was 104% in the test with UACC-62 melanoma; 108% with LOX IMVI melanoma; 113% in the test with SK-MEL-28 melanoma; 119% in the test on EKVX NSCLC; 114% with SN12C renal; 81.3% in the test with UO-31 renal. Further, the growth with TK-10 renal is 88.5%; in the test with ACHN renal, 103%; in the test on CAKI-1 renal, 116%; in the test with A498 renal it was 95.4%; with CCRF-CEM leukemia it was 96.1%; with MOLT-4 leukemia, 98.4%.
As to `CCOC(=O)c1ccc(C(C)(C)C)cc1`, the growth was 111% in the test on HCT-15 colon; 109% in the test with HT29 colon; 112% in the test on SNB-19 CNS; 97.5% in the test on U251 CNS; 105% with PC-3 prostate; 105% in the test with SK-MEL-5 melanoma. In addition, the growth in the test with UACC-62 melanoma was 106%; with LOX IMVI melanoma, 99.8%; with SK-MEL-28 melanoma, 109%; in the test with EKVX NSCLC, 114%; in the test on SN12C renal, 107%; in the test with UO-31 renal it was 89.8%. In addition, the growth was 103% with TK-10 renal; 110% with ACHN renal; 101% with CAKI-1 renal; 114% in the test on A498 renal; 113% with CCRF-CEM leukemia; 87.1% with MOLT-4 leukemia.
For `Cc1ccc(C(C)C)c(OCC(=O)O)c1`, the growth in the test on HCT-15 colon was 101%; in the test with HT29 colon it was 109%; with SNB-19 CNS, 104%; in the test with U251 CNS, 96.1%; in the test on PC-3 prostate, 98.7%; with SK-MEL-5 melanoma it was 100%. Further, the growth in the test on UACC-62 melanoma was 100%; in the test on LOX IMVI melanoma it was 102%; in the test with SK-MEL-28 melanoma, 106%; in the test on SK-MEL-2 melanoma it was 118%; in the test with SN12C renal it was 100%; in the test with UO-31 renal, 97%. For the same molecule, the growth with TK-10 renal was 107%; in the test with ACHN renal it was 112%; with CAKI-1 renal, 110%; with A498 renal, 73.6%; in the test on CCRF-CEM leukemia it was 96.8%; with MOLT-4 leukemia, 111%.
On to `NS(=O)(=O)c1cc(=O)[nH]c(=O)[nH]1`, for which the growth was 111% in the test with HCT-15 colon; 93.1% with SNB-75 CNS; 106% in the test on SNB-19 CNS; 98% in the test with U251 CNS; 120% with PC-3 prostate; 107% in the test with SK-MEL-5 melanoma. The growth was 93.4% in the test on LOX IMVI melanoma; 110% in the test on SK-MEL-28 melanoma; 112% in the test with EKVX NSCLC; 108% in the test on SN12C renal; 100% in the test on UO-31 renal; 113% in the test on TK-10 renal. The growth in the test with CAKI-1 renal is 111%; in the test with A498 renal, 190%; with CCRF-CEM leukemia, 103%; with MOLT-4 leukemia it was 148%.
With `c1ccc2c(NCCCN3CCN(CCCNc4c5ccccc5nc5ccccc45)CC3)c3ccccc3nc2c1`, the growth in the test with HCT-15 colon was 2.79% [100 µM] (active); in the test on SNB-75 CNS, -91% [100 µM] (active); with SNB-19 CNS, -21.1% [100 µM] (active); in the test with U251 CNS it was -19.4% [100 µM] (active); with PC-3 prostate, -33.1% [100 µM] (active); in the test on SK-MEL-5 melanoma, -70.3% [100 µM] (active). The growth is -88.5% [100 µM] (active) in the test on UACC-62 melanoma; -72.3% [100 µM] (active) in the test with SK-MEL-28 melanoma; -76.8% [100 µM] (active) with SK-MEL-2 melanoma; -48.6% [100 µM] (active) in the test on EKVX NSCLC; -27.6% [100 µM] (active) with UO-31 renal; -9.59% [100 µM] (active) with TK-10 renal. In addition, the growth in the test with ACHN renal is -60.9% [100 µM] (active); in the test with A498 renal, -31.9% [100 µM] (active); in the test with CCRF-CEM leukemia, -0.0236% [100 µM] (active); with MOLT-4 leukemia, -5.28% [100 µM] (active).
As to `Cc1ccc(S(=O)(=O)NC(=O)NCCSSCCNC(=O)NS(=O)(=O)c2ccc(C)cc2)cc1`, the growth is 96.7% in the test on HCT-15 colon; 99.4% with SNB-19 CNS; 98.6% with U251 CNS; 96.6% with PC-3 prostate; 97.8% in the test with SK-MEL-5 melanoma; 101% with UACC-62 melanoma. Also, the growth is 98.2% with LOX IMVI melanoma; 109% with SK-MEL-28 melanoma; 112% in the test on SK-MEL-2 melanoma; 100% in the test on SN12C renal; 90.3% in the test on UO-31 renal; 102% with TK-10 renal. For the same molecule, the growth in the test on ACHN renal was 96.2%; in the test with CAKI-1 renal it was 96.5%; in the test with A498 renal, 93.1%; in the test on CCRF-CEM leukemia, 99.1%; in the test on MOLT-4 leukemia it was 110%.
For the molecule `CCNc1ncnc2[nH]ncc12`, the growth in the test with HCT-15 colon is 102%; in the test with SNB-75 CNS, 88.9%; with SNB-19 CNS, 104%; in the test on U251 CNS, 101%; in the test with PC-3 prostate, 94.6%; with SK-MEL-5 melanoma, 101%. Also, the growth in the test on LOX IMVI melanoma is 98%; with SK-MEL-28 melanoma it was 111%; in the test on SK-MEL-2 melanoma, 101%; in the test on EKVX NSCLC, 88.6%; in the test on SN12C renal, 96.9%; in the test on UO-31 renal, 99.7%. Further, the growth in the test with TK-10 renal is 102%; in the test on CAKI-1 renal it was 93%; in the test with A498 renal, 96.9%; in the test on CCRF-CEM leukemia it was 30.1%; in the test on MOLT-4 leukemia it was 134%.
